Measurements taken from ChEMBL document CHEMBL4513141, “CO-ADD screening of NIH (USA) - Clinical Collection” (2021).
Potency and affinity values are given separately.

system: Staphylococcus aureus; details: Concentration 20 uM; ASSAY_TEST Inhibition of Bacterial Growth; detection method Absorption (OD600); MEDIA CAMHB; plate type 384well; NBS; CORNING #3640; time 18 hr

SMILES	Inhibition
O=C1CCc2ccc(OCCCCN3CCN(c4cccc(Cl)c4Cl)CC3)cc2N1 [ARIPIPRAZOLE]	-0.8%
Nc1ncnc2c1ncn2[C@@H]1O[C@H](CO)[C@@H](O)[C@@H]1O [VIDARABINE]	17.44%
CNCC[C@H](Oc1cccc2ccccc12)c1cccs1.Cl [DULOXETINE HYDROCHLORIDE]	-17.99%
Cc1[nH]c(=O)c(C#N)cc1-c1ccncc1 [MILRINONE]	14.68%
CC(=O)O[C@H]1C[C@@H]2CC[C@@H]3[C@H](CC[C@@]4(C)[C@H]3C[C@H]([N+]3(C)CCCCC3)[C@@H]4OC(C)=O)[C@@]2(C)C[C@@H]1N1CCCCC1.[Br-] [VECURONIUM BROMIDE]	-16.09%
CN(C)CC[C@@H](c1ccc(Cl)cc1)c1ccccn1.O=C(O)/C=C\C(=O)O [DEXCHLORPHENIRAMINE MALEATE]	5.99%
OCCN1C[C@H](O)[C@@H](O)[C@H](O)[C@H]1CO [MIGLITOL]	16.69%
CC(=O)OCC(=O)[C@@]1(O)CC[C@H]2[C@@H]3C[C@H](C)C4=CC(=O)C=C[C@]4(C)[C@H]3[C@@H](O)C[C@@]21C [METHYLPREDNISOLONE ACETATE]	6.17%
CN(CCOc1ccc(CC2SC(=O)NC2=O)cc1)c1ccccn1.O=C(O)/C=C\C(=O)O (stereo not given) [ROSIGLITAZONE MALEATE]	5.02%
Nc1c2c(nc3c1CCC3)CCCC2 [IPIDACRINE]	16.52%
